Assay outcomes (PubChem BioAssay)
SARS PLpro yeast-1 – SARS-CoV PLP inhibition in yeast; 330,000 tested, 0.19% active; Potency, µM (doses to about 32.9 µM), for inactives: top-dose activity, positive = growth rescue, hits mostly activators; S. cerevisiae expressing SARS-CoV PLpro, growth rescue; calls by dose curve; note: potency is the fitted concentration of half-maximal effect; 0% is about no effect; nearly all actives have a fitted effect of over 55% in size
Sm TGR inh – blocks Schistosoma mansoni thioredoxin glutathione reductase | 360,000 tested, 3% active | Potency, µM (titrated, usually from 114 µM), inactives show at the highest dose activity change, negative = inhibition, hits mostly inhibitors | AID 485364 | Q962Y6 | purified TGR, DTNB reduction, TNB absorbance 405 nm; note: potency is the fitted concentration of half-maximal effect; % is set by controls: 0 for no effect and ±100 for the full control effect; nearly all actives have a fitted effect of over 60% in size
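First, TGR (20 nM dispensed) and NADPH were mixed with compound. Second, a 15 min room-temperature incubation followed. Third, further NADPH and then DTNB were added to start the reaction. Finally, TNB absorbance was monitored kinetically.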
Tb PYK inh – T. brucei pyruvate kinase inhibition | 410,000 tested, 0.12% active | TbPYK enzyme, Kinase-Glo Plus ATP luminescence, 45 min | Potency, µM (titrated, usually from 76.8 µM), for inactives: top-dose activity, negative = inhibition, most hits filed as inhibitors | AID 624173; note: potency is the fitted concentration of half-maximal effect; % is set by controls: 0 for no effect and ±100 for the full control effect; nearly all actives have a fitted effect of over 50% in size
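Glycolytic pyruvate kinase of T. brucei was incubated with substrate, test compound and 130 uM ADP for 45 minutes at room temperature. Luminescent Kinase-Glo Plus signal was measured after 10 minutes.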
AmpC detergent – inhibitors of E. coli AmpC beta-lactamase with detergent; P00811; Potency, µM (titrated, usually from 114 µM), for the others: top-dose activity change, negative = inhibition, most hits filed as inhibitors; 370,000 tested, 0.041% active; AmpC hydrolysis of nitrocefin, absorbance 480 nm, 0.01% Triton;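 note: potency is the fitted concentration of half-maximal effect; 0% = no-compound wells and -100% = no-enzyme wells; nearly all actives have a fitted effect of over 25% in size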
Target sequence (P00811 whole entry, looked up): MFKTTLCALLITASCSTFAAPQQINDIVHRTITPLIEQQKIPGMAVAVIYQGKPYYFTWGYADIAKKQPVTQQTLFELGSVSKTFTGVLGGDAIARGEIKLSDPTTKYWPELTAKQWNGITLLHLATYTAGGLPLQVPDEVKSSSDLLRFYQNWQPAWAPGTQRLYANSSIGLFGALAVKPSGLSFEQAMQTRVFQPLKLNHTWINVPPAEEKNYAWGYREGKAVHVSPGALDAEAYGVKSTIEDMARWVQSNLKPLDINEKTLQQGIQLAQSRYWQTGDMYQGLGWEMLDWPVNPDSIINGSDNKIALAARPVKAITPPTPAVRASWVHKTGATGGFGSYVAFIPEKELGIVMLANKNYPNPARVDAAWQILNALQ
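AmpC (5.3 nM in the dispensed reagent) in 20 mM phosphate pH 7.0 with 0.01% (detergent screen) or 0.0001% Triton X-100 was preincubated with compounds for 15 min at room temperature. Nitrocefin was then added from an 800 uM solution, and hydrolysis was followed at 480 nm.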
AmpC no deterg – blocks E. coli AmpC beta-lactamase in detergent-free assay; AmpC nitrocefin hydrolysis, absorbance 480 nm, 0.0001% Triton; Potency, µM (titrated, usually from 57.1 µM), for the others: at the highest dose activity change, negative = inhibition, actives largely listed as inhibitors; P00811; 330,000 tested, 0.52% active; AID 485341;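 note: potency is the fitted concentration of half-maximal effect; plate controls were no compound for no effect and no enzyme for full effect; nearly all actives have a fitted effect of over 20% in size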
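AmpC (5.3 nM in the dispensed reagent) in 20 mM phosphate pH 7.0 with 0.01% (detergent screen) or 0.0001% Triton X-100 was preincubated with compounds for 15 min at room temperature. Nitrocefin was then added from an 800 uM solution, and hydrolysis was followed at 480 nm.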
RE007 growth inh – less growth of the S. pombe RE007 Vpr strain; S. pombe RE007 Vpr strain, BacTiter-Glo ATP luminescence, 24 h; Potency, µM (doses to about 92.2 µM), inactives show top-dose activity change, negative = less growth, usual class: inhibitors; 360,000 tested, 0.21% active; AID 651644; active = well fitted falling curve with a large enough effect; inconclusive = small, poorly fitted or top-dose-only effect; inactive = no such curve, though single readings can be large or run the other way; note: potency is the fitted concentration of half-maximal effect; % is set by controls: 0 for no effect and ±100 for the full control effect; nearly all actives have a fitted effect of over 50% in size
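Fission yeast strain RE007, carrying one chromosomally integrated HIV-1 vpr copy, was seeded at OD 0.01 in PMG+AL medium with 23 nL pinned compound. After 24 h at 30 °C and 99% humidity, viability was read by BacTiter-Glo luminescence.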
SARS PLpro yeast-2 – Inhibits SARS-CoV PLP in yeast, hit validation; shares compounds with SARS PLpro yeast-1; yeast expressing SARS-CoV PLpro, growth phenotype rescue; calls only; 1,000 tested, 19% active; call rule not given here
An asterisk follows results filed as active; i = inactive; u = inconclusive; x = no result shown; + = active, no number; ! = not active in a repeat; [ ] = dose if it differs, or a comment. This is a sample that favours compounds with a hit; in the whole collection about 3.3% have one here. Unless noted, calls come from the whole dose curve; as a rule, active = well fitted curve in the direction sought with a large enough effect; inconclusive = small, poorly fitted or top-dose-only effect, or another doubt; inactive = no such curve, though single readings can be large; an effect the other way counts as inactive or inconclusive.

SMILES | SARS PLpro yeast-1 | Sm TGR inh | Tb PYK inh | AmpC detergent | AmpC no deterg | RE007 growth inh | SARS PLpro yeast-2
Cc1sc2nc(CSCC(=O)N(C)c3ccccc3)[nH]c(=O)c2c1C | u | 0% | -3% | -12% | 1% | -5% | i
O=C(/C=C/c1cccs1)NC(=S)NNC(=O)Cc1cccs1 | u | -4% | -9% | u | -33% | 24% | +
CCCOc1cccc(C(=O)Nc2cccc(-c3nc4ncccc4o3)c2C)c1 | x | 5% | -2% | -5% | x | x | x
Cc1oc2cc(OCc3cnn(-c4ccccc4)c3)ccc2c(=O)c1Oc1ccccc1F | 2.5µM* | 2% | -2% | u | -34% | -1% | i
COc1ccc(Br)cc1C1CC(=O)N2CN(C)CSC2=C1C#N (stereo not drawn) | 0% | u | u | u | -28% | -12% | x
COc1ccc(S(=O)(=O)N2CCN(Cc3nc4ccc(C)cc4o3)CC2)cc1OC | x | -5% | 2% | -8% | x | x | x
O=C(O)CC12CC3CC(C1)CC(n1ncc(NCc4ccccc4Cl)c(Cl)c1=O)(C3)C2 | 0% | -5% | 1% | -2% | -11% | 0% | x
Cc1cc(OCC(=O)Nc2cc(-c3nc4ccccc4[nH]3)ccc2C)ccc1Cl | x | -4% | -2% | 1% | x | x | x
CCOc1ccc(CN2C(=O)c3ccccc3Sc3ccc(C(=O)NCc4ccc5c(c4)OCO5)cc32)cc1 | x | 0% | 0% | 6% | x | x | x
O=C(NC1CCCCC1)C(c1ccco1)N(Cc1cccnc1)C(=O)C1COc2ccccc2O1 (stereo not drawn) | u | -6% | -5% | 5% | 31% | 0% | i
COCC(=O)NCc1nc2cccnc2n1Cc1ccc(F)cc1 | x | 0% | -3% | 4% | x | x | x
Cn1c2cc(C#N)sc2c2cnn(Cc3ccc(F)cc3)c(=O)c21 | 5.6µM*! | 9% | 3% | u | -23% | x | i
O=C(O)c1ccc(N2C(=O)CC(N3CCN(c4ccc(Cl)cc4)CC3)C2=O)cc1 (stereo not drawn) | 0% | u | -11% | 6% | -4% | -1% | x
COc1ccc(C2=NN(C(=O)c3ccc(Cl)c([N+](=O)[O-])c3)C(c3ccccc3)C2)cc1 (stereo not drawn) | u | 0% | 7% | -12% | u | -7% | u
O=C(NCC(c1cccnc1)N1CCc2ccccc21)C(=O)Nc1ccccc1F (stereo not drawn) | x | 0% | -1% | 0% | x | x | x
CCN(CC)S(=O)(=O)c1ccc(S(=O)(=O)N2CCCC2C(=O)O)cc1 (stereo not drawn) | 22µM* | -2% | 1% | u | -10% | -2% | i
Nc1cc(Cl)nc(N/N=C/c2c(O)ccc3ccccc23)n1 | 2.5µM* | 0% | 9% | -12% | -35% | -4% | i
Cc1ccc(Cl)cc1-n1ncc2c(NCCC3=CCCCC3)ncnc21 | x | 1% | 2% | -6% | x | x | x
CCc1cc2cc3c(cc2nc1SCC(=O)N1CCN(C(=O)c2ccco2)CC1)OCO3 | -5% | -25% | -11% | u | 81% | -12% | x
CCc1cccc(NC(=O)CSc2ncc3c(n2)-c2ccccc2N(Cc2ccccc2C)S3(=O)=O)c1 | x | 26% | -6% | 5% | x | x | x
CCOc1cccc(/C=N/Nc2ccc(S(=O)(=O)N(CC)CC)cn2)c1O | 7.9µM* | -1% | 10% | u | -19% | 25% | i
O=C(/C=C/c1ccc(Br)cc1)c1ccco1 | -18% | -32% | 1% | -9% | -17% | -24% | x
O=C(COc1ccccc1Cl)NCc1ccco1 | -2% | -31% | 0% | 0% | 4% | -9% | x
Cc1ccc(S(=O)(=O)N(CC(=O)O)Cc2ccco2)cc1 | -6% | u | -1% | -3% | -24% | 0% | x
CC1=C(c2cccc(Cl)c2)S(=O)(=O)NC1=NCc1ccccc1C | x | 21% | -5% | 18% | x | x | x
SMILES | SARS PLpro yeast-1 | Sm TGR inh | Tb PYK inh | AmpC detergent | AmpC no deterg | RE007 growth inh | SARS PLpro yeast-2
O=C(OCc1ccccc1)/C(=C/c1cccc2ccccc12)NC(=O)c1ccccc1 | 22% | 5% | 0% | -10% | -29% | 7% | x
COc1ccc(Cc2nnc(N/N=C/c3ccc(O)cc3O)[nH]c2=O)cc1OC | 6.3µM* | 8% | -1% | 5% | -13% | -10% | i
O=S(=O)(c1ccc(OCC(O)CN2CCN(c3ccccc3)CC2)cc1)N1CCOCC1 (stereo not drawn) | u | -6% | 3% | -3% | 59% | 0% | i
CSc1nnc(-c2ccccc2)c(-c2ccccc2)n1 | -1% | -5% | -10% | 2% | -12% | -8% | x
COc1ccc(-c2nn(-c3ccccc3)cc2/C=N/NC(=S)NC(C)C)cc1OC | 7.1µM* | -1% | -12% | -12% | -31% | -7% | +
CCOC(=O)Cn1c(=O)n(C2CCCCC2)c2nc(-c3ccc(OCC)cc3)nc(C(N)=O)c21 | x | -1% | -2% | 2% | x | x | x
Cc1ccc2[nH]c(=S)cc(C)c2c1 | 22µM* | 3% | -9% | u | -24% | -2% | +
Cn1cnc2nc[nH]c2c1=S | x | x | -12% | x | x | 8% | x
O=C(NC1CCCCC1)/C(=N\O)c1ccccn1 | u | 14% | -2% | -2% | -12% | 11% | i
CC(OC(=O)c1cccc(-n2cnnn2)c1)C(=O)c1ccccc1 (stereo not drawn) | u | -15% | -7% | u | u | 5% | i
CN1C(C(=O)NC(C)(C)C)=CC(c2ccc3c(c2)OCO3)=NS1(=O)=O | x | 8% | -12% | 21% | x | x | x
CCOC(=O)C(C)/C(C)=N/NC(N)=S (stereo not drawn) | u | -9% | -4% | -9% | -33% | 16% | +
Cn1cc(S(=O)(=O)N2CCOCC2)cc1C(=O)Nc1cccc(C#N)c1 | x | 2% | 3% | u | x | x | x
C=CCOC(=O)C1=C(C)OC(N)=C(C#N)C1c1ccc(OC)c(CSc2ccccn2)c1 (stereo not drawn) | 7% | -13% | -5% | -5% | -19% | 15% | x
CCOc1ccc(N2C(=O)S/C(=C\c3ccc(O)c(OCC)c3)C2=O)cc1 | -1% | 4% | -2% | 5% | -21% | 3% | x
COc1ccccc1CNC(=O)CCCn1c(=O)c2ccccc2n(Cc2ccc(F)cc2)c1=O | x | 3% | 5% | 20% | x | x | x
NC(=S)N/N=C/C=C/c1ccccc1 | 1.6µM* | -4% | -4% | -5% | -20% | 13% | +
Cc1ccc(Cl)cc1N1CCN(S(=O)(=O)c2ccc3c(c2)C(C(C)C)C(=O)N3)CC1 (stereo not drawn) | x | 2% | -5% | 24% | x | x | x
